Records with an inconclusive call do not appear. A call without a number means that no potency is given here. Unmarked numbers belong to inactive results. The source made the active and inactive calls. The call rests on the fitted dose curve; in most records, active means well fitted curve in the direction sought with a large enough effect in the repeat runs; inconclusive means weak or mixed curves; inactive means no such curve, though single readings can be large; an effect the other way counts as inactive or inconclusive.
Assay: qHTS RealTime-Glo MT Cell Viability Assay in HEK293 cells - 16 hour (AID 1224872); further: top concentration of the series differs between compounds; nearly all actives have a fitted effect of over 50% in size
Details: RealTime-Glo luminescence; series mostly up to 76.8 µM; activity change, negative = cytotoxicity: at the top concentration
Procedure, shortened: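 Nonlytic real-time viability readout: viable cells convert prosubstrate to NanoLuc substrate, giving luminescence proportional to live cell number. HEK293, 600 cells/well, compound added after 5 h, continuous culture at 37 C.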

**Q.** For CCCCC(CC)COC(=O)c1ccc(C(=O)OCC(CC)CCCC)c(C(=O)OCC(CC)CCCC)c1 (stereo unspecified), which Potency is on record?
**A.** inactive

**Q.** Which Potency does the source give for C=C(C)C(=O)OCC1CO1 (stereo unspecified) here?
**A.** inactive

**Q.** For CCOC(=S)S, which “activity change, negative = cytotoxicity” value is on record?
**A.** 23.9%

**Q.** With CCN(CC)N=O as the compound, how does the Potency read?
**A.** inactive

**Q.** For COc1ccc(C(CN(C)C)C2(O)CCCCC2)cc1 (stereo unspecified), which Potency is on record?
**A.** inactive

**Q.** Which Potency does the source give for CCCCCCCCCCCOC(=O)c1ccccc1C(=O)OCCCCCCCCCCC here?
**A.** inactive

**Q.** With c1ccc(P(c2ccccc2)c2ccccc2)cc1 as the compound, how does the Potency read?
**A.** inactive

**Q.** With Cc1ccc(OP(=O)(Oc2ccc(C)cc2)Oc2ccc(C)cc2)cc1 as the compound, how does the “activity change, negative = cytotoxicity” value read?
**A.** -19.3%

**Q.** Which Potency does the source give for COc1ccc(C=O)cc1 here?
**A.** inactive

**Q.** With CNC(=O)Oc1cccc2c1OC(C)(C)O2 as the compound, how does the Potency read?
**A.** inactive

**Q.** For O=C1C=CC(=O)C=C1, which Potency is on record?
**A.** inactive

**Q.** Which Potency does the source give for C=CC(=O)OCCO here?
**A.** inactive

**Q.** Which Potency does the source give for CCN(CC)C(=O)/C(Cl)=C(\C)OP(=O)(OC)OC here?
**A.** inactive

**Q.** For Nc1cccnc1, which Potency is on record?
**A.** inactive

**Q.** With Nc1ccc(Cl)c(Cl)c1 as the compound, how does the Potency read?
**A.** inactive

**Q.** With CCCCN(CC)c1c([N+](=O)[O-])cc(C(F)(F)F)cc1[N+](=O)[O-] as the compound, how does the “activity change, negative = cytotoxicity” value read?
**A.** -6.4%

**Q.** Which “activity change, negative = cytotoxicity” value does the source give for CCC(CC)Nc1c([N+](=O)[O-])cc(C)c(C)c1[N+](=O)[O-] here?
**A.** -5.82%

**Q.** With CCCCCCCCOC(=O)c1ccccc1C(=O)OCCCCCCCC as the compound, how does the Potency read?
**A.** inactive

**Q.** With C1=Cc2cccc3cccc1c23 as the compound, how does the “activity change, negative = cytotoxicity” value read?
**A.** 1.44%

**Q.** With CCOCN(C(=O)CCl)c1c(C)cccc1CC as the compound, how does the Potency read?
**A.** inactive

**Q.** Which “activity change, negative = cytotoxicity” value does the source give for CCN(CC)C(=O)SCc1ccc(Cl)cc1 here?
**A.** -16.3%

**Q.** With COP(=S)(OC)Oc1cc(Cl)c(Cl)cc1Cl as the compound, how does the Potency read?
**A.** inactive

**Q.** For C[C@]12CCC(=O)C(O)=C1CC[C@@H]1[C@@H]2CC[C@]2(C)C(=O)CC[C@@H]12, which Potency is on record?
**A.** inactive

**Q.** For O=[N+]([O-])c1cccc2ccccc12, which Potency is on record?
**A.** inactive

**Q.** With N#Cc1cc(Br)c(O)c(Br)c1 as the compound, how does the Potency read?
**A.** inactive

**Q.** With CCc1cccc(CC)c1N(COC)C(=O)CCl as the compound, how does the Potency read?
**A.** inactive

**Q.** For CCOc1cc(C=O)ccc1O, which Potency is on record?
**A.** inactive

**Q.** With N#CC(Br)Br as the compound, how does the “activity change, negative = cytotoxicity” value read?
**A.** 5.89%

**Q.** For Clc1nc(Cl)nc(Cl)n1, which Potency is on record?
**A.** inactive

**Q.** Which Potency does the source give for COP(=O)(OC)OC here?
**A.** inactive

**Q.** Which Potency does the source give for CC(O)CCO (stereo unspecified) here?
**A.** inactive

**Q.** For CCN(N=O)C(N)=O, which Potency is on record?
**A.** inactive

**Q.** Which Potency does the source give for NNC(=S)NN here?
**A.** inactive

**Q.** With OCC(O)CO as the compound, how does the Potency read?
**A.** inactive

**Q.** With S=C1NCCN1 as the compound, how does the Potency read?
**A.** inactive

**Q.** With CC(C)c1ccc(CO)cc1 as the compound, how does the Potency read?
**A.** inactive

**Q.** For Oc1cc(Cl)c(Cl)cc1Cl, which Potency is on record?
**A.** inactive

**Q.** Which Potency does the source give for CC(C)(OOC(C)(C)c1ccccc1)c1ccccc1 here?
**A.** inactive

Assay: qHTS RealTime-Glo MT Cell Viability Assay in HepG2 cells - 8 hour (AID 1224873); further: nearly all actives have a fitted effect of over 55% in size
Details: RealTime-Glo luminescence; series mostly up to 76.8 µM; viability change, negative = cytotoxic: at the top concentration
Procedure, shortened: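 HepG2 cells mixed with RealTime-Glo MT reagents (NanoLuc plus cell-permeant prosubstrate) were seeded at 600 cells/well, incubated 5 h at 37 C/5% CO2, then pinned with compounds in DMSO; nonlytic luminescence tracked viability during 40 h treatment.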

**Q.** With CCCCC(CC)COC(=O)c1ccc(C(=O)OCC(CC)CCCC)c(C(=O)OCC(CC)CCCC)c1 (stereo unspecified) as the compound, how does the Potency read?
**A.** inactive

**Q.** For C=C(C)C(=O)OCC1CO1 (stereo unspecified), which Potency is on record?
**A.** inactive

**Q.** For CCOC(=S)S, which Potency is on record?
**A.** inactive

**Q.** With CCN(CC)N=O as the compound, how does the Potency read?
**A.** inactive

**Q.** With COc1ccc(C(CN(C)C)C2(O)CCCCC2)cc1 (stereo unspecified) as the compound, how does the “viability change, negative = cytotoxic” value read?
**A.** 1.59% [at 35.3 µM]

**Q.** For CCCCCCCCCCCOC(=O)c1ccccc1C(=O)OCCCCCCCCCCC, which Potency is on record?
**A.** inactive

**Q.** With c1ccc(P(c2ccccc2)c2ccccc2)cc1 as the compound, how does the Potency read?
**A.** inactive

**Q.** Which Potency does the source give for Cc1ccc(OP(=O)(Oc2ccc(C)cc2)Oc2ccc(C)cc2)cc1 here?
**A.** inactive

**Q.** For COc1ccc(C=O)cc1, which Potency is on record?
**A.** inactive

**Q.** Which Potency does the source give for CNC(=O)Oc1cccc2c1OC(C)(C)O2 here?
**A.** inactive

**Q.** For O=C1C=CC(=O)C=C1, which Potency is on record?
**A.** inactive

**Q.** For C=CC(=O)OCCO, which Potency is on record?
**A.** inactive

**Q.** With CCN(CC)C(=O)/C(Cl)=C(\C)OP(=O)(OC)OC as the compound, how does the Potency read?
**A.** inactive

**Q.** Which Potency does the source give for Nc1cccnc1 here?
**A.** inactive

**Q.** With Nc1ccc(Cl)c(Cl)c1 as the compound, how does the Potency read?
**A.** inactive

**Q.** For CCCCN(CC)c1c([N+](=O)[O-])cc(C(F)(F)F)cc1[N+](=O)[O-], which Potency is on record?
**A.** inactive

**Q.** For CCC(CC)Nc1c([N+](=O)[O-])cc(C)c(C)c1[N+](=O)[O-], which Potency is on record?
**A.** inactive

**Q.** For CCCCCCCCOC(=O)c1ccccc1C(=O)OCCCCCCCC, which Potency is on record?
**A.** inactive

**Q.** Which Potency does the source give for C1=Cc2cccc3cccc1c23 here?
**A.** inactive

**Q.** For CCOCN(C(=O)CCl)c1c(C)cccc1CC, which Potency is on record?
**A.** inactive

**Q.** For CCN(CC)C(=O)SCc1ccc(Cl)cc1, which Potency is on record?
**A.** inactive

**Q.** For COP(=S)(OC)Oc1cc(Cl)c(Cl)cc1Cl, which Potency is on record?
**A.** inactive

**Q.** With C[C@]12CCC(=O)C(O)=C1CC[C@@H]1[C@@H]2CC[C@]2(C)C(=O)CC[C@@H]12 as the compound, how does the Potency read?
**A.** inactive

**Q.** For O=[N+]([O-])c1cccc2ccccc12, which Potency is on record?
**A.** inactive

**Q.** With N#Cc1cc(Br)c(O)c(Br)c1 as the compound, how does the Potency read?
**A.** inactive

**Q.** With CCc1cccc(CC)c1N(COC)C(=O)CCl as the compound, how does the Potency read?
**A.** inactive

**Q.** Which Potency does the source give for CCOc1cc(C=O)ccc1O here?
**A.** inactive

**Q.** For N#CC(Br)Br, which Potency is on record?
**A.** inactive

**Q.** For Clc1nc(Cl)nc(Cl)n1, which Potency is on record?
**A.** inactive

**Q.** Which Potency does the source give for COP(=O)(OC)OC here?
**A.** inactive

**Q.** With CC(O)CCO (stereo unspecified) as the compound, how does the Potency read?
**A.** inactive

**Q.** Which Potency does the source give for CCN(N=O)C(N)=O here?
**A.** inactive

**Q.** Which Potency does the source give for NNC(=S)NN here?
**A.** inactive

**Q.** Which Potency does the source give for OCC(O)CO here?
**A.** inactive

**Q.** For S=C1NCCN1, which Potency is on record?
**A.** inactive

**Q.** For CC(C)c1ccc(CO)cc1, which Potency is on record?
**A.** inactive

**Q.** For Oc1cc(Cl)c(Cl)cc1Cl, which Potency is on record?
**A.** inactive

**Q.** Which Potency does the source give for CC(C)(OOC(C)(C)c1ccccc1)c1ccccc1 here?
**A.** inactive

— PubChem BioAssay (Tox21)
